PINK1 modulator – changes PINK1 expression | PINK1 immunofluorescence, high-content cytometry, 24 h | Potency, µM (series often up to 76.6 µM), for inactives: at the top dose activation (PINK1 increase), usual class: activators | actives 0.2% (n = 410,000) | AID 624263; active = well fitted activation curve with a large enough effect; inconclusive = small, poorly fitted or top-dose-only effect; cell line not stated here; note: potency is the fitted concentration of half-maximal effect; % of control where 0% means no effect; nearly all actives have a fitted effect of over 65% in size
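Compound titrations (5 concentrations, 24 h) on a stable cell line; DMSO and CCCP controls. Endpoint: fixed-cell PINK1 immunofluorescence with mitochondrial, cell and nuclear markers, scanned by microplate cytometer.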
IL-2 act – IL-2 activation. IL-2 activation reporter assay, cell-based qHTS; stimulated with anti-CD3/CD4/CD28 beads; in transgenic mouse T cells. activation, % (series mostly up to about 46 µM). actives 0.065% (n = 360,000); in the data active = activation above about 50%; inconclusive = mostly about 30% to 49%; note: 0% is about no effect
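Quantitative HTS in unstimulated transgenic mouse T cells, with memory T cells as non-tolerant control and PMA/ionomycin as tolerance-bypass control. Compound pretreatment lasted 60 minutes before 18 h bead stimulation; EGFP/DsRed fluorescence read.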
Epigenetic derep – regulators of epigenetic silencing causing reporter derepression in mouse cells | murine LDR cells, GFP reporter derepression, 30 h | Potency, µM (series often up to 53.9 µM), inactives show top-dose GFP activation, usual class: activators | actives 0.2% (n = 280,000); note: potency is the fitted concentration of half-maximal effect; % of control where 0% means no effect; nearly all actives have a fitted effect of over 60% in size
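Readout is the number of GFP-expressing murine LDR cells, counted by cytometry following washing. Cells were treated with compound for 30 h at 37 C; the stably integrated CMV-GFP locus is normally silent.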
B2AR arrestin – agonists driving beta-arrestin recruitment to human beta2-adrenergic receptor; beta-arrestin recruitment to beta2AR, cell-based reporter; actives 0.02% (n = 330,000); Potency, µM (highest dose often 46.1 µM), for inactives: at the highest dose activation, actives largely listed as activators;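 note: potency is the fitted concentration of half-maximal effect; 0% = DMSO controls and full agonism = EC100 isoproterenol or metaproterenol; nearly all actives have a fitted effect of over 65% in size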
PKM2 act – PKM2 (human) enzyme activation. purified PKM2, Kinase-Glo ATP luminescence, activation; response scale: 0% is enzyme alone, no compound. actives 0.34% (n = 260,000). Potency, µM (doses to about 57.5 µM), for the others: top-dose activation, actives largely listed as activators. P14618; note: potency is the fitted concentration of half-maximal effect; % is set by controls: 0 for no effect and ±100 for the full control effect; nearly all actives have a fitted effect of over 55% in size
Target sequence (P14618 whole entry, looked up): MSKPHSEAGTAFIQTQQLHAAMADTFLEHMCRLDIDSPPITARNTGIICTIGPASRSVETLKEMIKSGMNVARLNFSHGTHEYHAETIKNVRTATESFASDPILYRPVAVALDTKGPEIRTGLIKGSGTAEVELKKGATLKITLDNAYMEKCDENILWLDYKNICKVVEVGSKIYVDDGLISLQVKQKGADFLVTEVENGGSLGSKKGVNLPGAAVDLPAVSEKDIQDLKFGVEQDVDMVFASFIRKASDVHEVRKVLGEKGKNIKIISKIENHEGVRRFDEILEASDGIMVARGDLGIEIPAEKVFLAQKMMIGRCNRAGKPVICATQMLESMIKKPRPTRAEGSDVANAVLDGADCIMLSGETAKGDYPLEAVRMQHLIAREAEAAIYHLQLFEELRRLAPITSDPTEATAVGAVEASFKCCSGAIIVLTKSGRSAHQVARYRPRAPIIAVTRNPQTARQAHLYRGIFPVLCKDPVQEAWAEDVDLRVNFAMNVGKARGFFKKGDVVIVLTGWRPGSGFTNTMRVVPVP
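ATP formation by purified human PK-M2, quantified via coupled luciferase luminescence after 1 h at room temperature with 0.1 mM ADP and 0.5 mM PEP final.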
The depositor's hits bear a star; ? = inconclusive; . = no result shown; [ ] = another dose, or the depositor's remark. The list is not random: actives were taken first. Their share in the collection is about 0.58%. Unless noted, calls come from the whole dose curve; as a rule, active = well fitted curve in the direction sought with a large enough effect; inconclusive = small, poorly fitted or top-dose-only effect, or another doubt; inactive = no such curve, though single readings can be large; an effect the other way counts as inactive or inconclusive.

SMILES | PINK1 modulator | IL-2 act | Epigenetic derep | B2AR arrestin | PKM2 act
CC(C)NC(=O)c1cc(-c2ccc(Br)cc2)on1 | 10µM* | -1 | -1% | 0% | -9%
CCOC(=O)N1CCN(C(=O)c2ccc(Cn3c(=S)[nH]c4ccc(Br)cc4c3=O)cc2)CC1 | 25µM* | -6 | . | 0% | .
CN(C)S(=O)(=O)Oc1ccsc1C(=O)Nc1ccc(Cl)c(Cl)c1 | 4% | -2 | 5% | -1% | 2%
CSc1nc(-c2cccs2)c(C#N)c(=O)[nH]1 | 0% | 0 | 1% | -1% | -14%
Cc1ccc(-c2csc3nc(C)n(-n4c(C)ccc4C)c(=O)c23)o1 | 2% | 1 | ? | 0% | 14µM*
COc1ccccc1N1CCN(c2nc(CNC(=O)c3ccccc3F)nc3ccccc23)CC1 | 1% | . | . | . | .
O=C(Nc1ncc2c(n1)CC(c1ccco1)CC2=O)c1ccco1 (centres undefined) | -1% | -2 | -2% | 0% | 28µM*
CCCNC(=O)c1cc(-c2ccc(Br)cc2)on1 | 5% | 0 | 0% | 0% | 0%
N#C/C(=C\c1ccc(-c2ccc(F)cc2F)o1)c1nc2ccccc2[nH]1 | 22% | . | 7.9µM* | . | .
CNC(=S)N1N=C(c2ccc(C)cc2)CC1c1ccc(OC)cc1 (centres undefined) | 1% | -1 | -1% | -1% | 22µM*
c1ccc(-n2nnnc2NC2CCCCC2)cc1 | 2.8µM* | 2 | -11% | 0% | 0%
Cc1oc(-c2cccc(C(F)(F)F)c2)nc1CN1CCOCC1 | 2% | 0 | 11µM* | 14% | -8%
Cc1cccc(CN2C(=O)N/C(=C/c3ccc(C)s3)C2=O)c1 | 7% | 14 | ? | 0% | 17%
O=C1NC(Cc2ccccc2)C(=O)N1Cc1ccccc1 (centres undefined) | 0% | 1 | . | . | .
Cc1ccc(/C(C#N)=C\c2ccc(N3CCOCC3)o2)cc1 | ? | 0 | ? | 0% | 2.8µM*
Oc1[nH]c2ccccc2c1N=NC(=S)N1CCOCC1 | 0% | -1 | 4µM* | 5% | -7%
COCC1CCCN(c2nc(CN3CCN(C(=O)c4ccco4)CC3)nc3ccccc23)C1 (centres undefined) | 0% | . | . | . | .
COc1cccc(C2(CC(=O)N3CCC(c4nc5ccccc5o4)CC3)CC(=O)N(C)C2=O)c1 (centres undefined) | 0% | . | . | . | .
CC(=O)N1CCC[C@H]1C(=O)NCC1Cc2cc(-c3cccc(OC(F)(F)F)c3)ccc2O1 (some centres undefined) | 0% | . | . | . | .
Cc1cccc(N(C(=O)c2nsc(Cl)c2Cl)C(C(=O)NC2CCCC2)c2ccc(O)cc2)c1C (centres undefined) | 45µM* | 0 | 1% | 0% | 3%
Cn1cc(C2=C(c3ccc(Cl)cc3Cl)C(=O)NC2=O)c2ccccc21 | 2% | 5 | 14µM* | 0% | -22%
COc1ccc(NC(=O)c2cc([N+](=O)[O-])ccc2O)cc1 | 28µM* | -4 | 3% | 0% | -61%
CC(C)(CNC(=O)c1cnn(-c2ncc3c(n2)-c2ccccc2CC3)c1C1CC1)N1CCOCC1 | -1% | . | . | . | .
CCOC(=O)c1ccc(-c2ccc(/C=C(\C#N)c3nc4ccc(C)cc4[nH]3)o2)cc1 | 6% | . | 1.6µM* | . | .
CCOc1ccc(CCNC(=O)c2cccc3c2C(=O)N(CCOC)C3)cc1OCC | 1% | 55* | . | -1% | .
SMILES | PINK1 modulator | IL-2 act | Epigenetic derep | B2AR arrestin | PKM2 act
Cc1ccc(OCC(=O)N/N=C\c2ccc(C)o2)c([N+](=O)[O-])c1 | 45µM* | 6 | 2% | 0% | 27%
COc1cccc(CNC(=O)c2c(OC)cc(=O)n3c2CCN(C(=O)c2ccc(C)s2)CC3)c1 | 1% | . | . | . | .
COCCNC(=S)N/N=C(\C)c1ccc2cc(OC)ccc2c1 | 2% | 0 | 7.9µM* | 0% | -2%
Oc1[nH]c2ccccc2c1N=Nc1ccccn1 | 8% | 2 | . | . | .
O=S(=O)(c1ccc2c(c1)OCCO2)N1CCN(c2cccc(Cl)c2)CC1 | -1% | 1 | -1% | 0% | 2.8µM*
C(=N\NC1=Nc2cccc3cccc1c23)/c1cccnc1 | 0% | 0 | 4% | 0% | 2%
N=c1ccn(Cc2ccc(Cl)c(Cl)c2)cc1 | 40µM* | 3 | 0% | 0% | -11%
CC1(C)CC(=O)C(C2C3=C(CC(C)(C)CC3=O)Oc3c(Br)cc(Br)cc32)=C(O)C1 (centres undefined) | 22µM* | 3 | . | 0% | -1%
O=C(c1ccc(F)cc1)N1CCN(S(=O)(=O)c2ccc3c(c2)OCCO3)CC1 | 1% | 6 | . | . | .
